Among the data in PubChem BioAssay (Tox21) are Potency and max activation values, retold here.

Assay [1] is described as follows: Caspase-3/7 induction in CHO-K1 cells by small molecules, qHTS assay (AID 1346980). Further: nearly all actives have a fitted effect of over 15% in size. In short, it runs like this: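 Luminescent Caspase-Glo 3/7 read (30min, room temperature) quantified apoptosis induction. Cells were wild-type CHO-K1, treated with compound for 17hr at 37 C and 5% CO2.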
(In general: In qHTS, concentration-response curves come from the screen itself.)

A short description of assay [2]: Caspase-3/7 induction in HepG2 cells by small molecules, qHTS cell viability counter screen (AID 1346981). Further: nearly all actives have a fitted effect of over 30% in size. Further: potency means the concentration at half of the fitted maximal effect. Put shortly: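 HepG2, WT, 2,000 cells/well; 5 hr pre-incubation 37 C/5% CO2; compound pin-transferred from DMSO; 16 hr exposure; CellTiter-Fluor, 1 hr; fluorescence read.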
Assay [3] deals with Nuclear receptor subfamily 1 group I member 2 (Homo sapiens) (UniProt O75469). Nature of the assay: Human pregnane X receptor (PXR) small molecule agonists, qHTS assay (AID 1346982). Further: nearly all actives have a fitted effect of over 35% in size. Further: potency means the concentration at half of the fitted maximal effect. Put shortly:
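Luciferase signal from ONE-Glo (30 min, room temperature) measured activation of hPXR-driven CYP3A4 reporter expression in PXR-Luc HepG2 cells treated with compounds for 24 hr at 37 C.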

In assay [4] the target is Acetylcholinesterase (Homo sapiens) (UniProt P22303). Nature of the assay: Acetylcholinesterase (AChE) small molecule antagonists: enzyme-based qHTS assay (AID 1347397; calls by dose curve; further: nearly all actives have a fitted effect of over 55% in size). The note with it: Potency: AChE enzyme activity inhibition. Put shortly:
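Absorbance-based detection of thiocholine with DTNB served as the read-out. Recombinant human AChE was exposed to compound for 30 min at RT before a 10 min RT incubation with acetylthiocholine.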

For assay [5] the target is unchanged. Nature of the assay: Acetylcholinesterase (AChE) small molecule antagonists: fluorescence cell-based qHTS assay (AID 1347398; calls by dose curve; further: nearly all actives have a fitted effect of over 50% in size). The note with it: Potency: AChE activity. Put shortly:
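Fluorimetric cell-based assay: intact SH-SY5Y cells, 30 min compound preincubation at 37 C, acetylthiocholine substrate with thiol probe Thiolite Green, 40 min RT development, fluorescence 490/520 nm.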

Assay [6] has the same target. Nature of the assay: Acetylcholinesterase (AChE) small molecule antagonists: enzyme-based qHTS assay with human liver microsomes (AID 1347399; calls by dose curve; further: nearly all actives have a fitted effect of over 60% in size). The note with it: Potency: qHTS inhibition. In short, it runs like this: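 Recombinant human AChE (50 mU/mL in the enzyme mix) and human liver microsomes (0.25 mg/mL final) were preincubated with compound and NADPH (0.25 mg/mL final) for 30 min at 37 C. Acetylthiocholine/DTNB was then added; thiocholine was read colorimetrically after 10 min at room temperature.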

Assay [7] deals with Cytochrome P450 2D6 (Homo sapiens) (UniProt P10635). Nature of the assay: Cytochrome P450 Family 2 Subfamily D Member 6 (CYP2D6) small molecule antagonists: luciferase reporter qHTS assay (AID 1671196). Further: nearly all actives have a fitted effect of over 50% in size. Further: potency means the concentration at half of the fitted maximal effect. Put shortly: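 Read-out is luminescence from luciferin formed by CYP2D6 turnover of a proluciferin substrate, recorded as relative luminescence units. Reactions ran 1 h at room temperature after NADPH regeneration solution was added.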
Chain of Cytochrome P450 2D6 (Homo sapiens) (P10635 whole entry, looked up): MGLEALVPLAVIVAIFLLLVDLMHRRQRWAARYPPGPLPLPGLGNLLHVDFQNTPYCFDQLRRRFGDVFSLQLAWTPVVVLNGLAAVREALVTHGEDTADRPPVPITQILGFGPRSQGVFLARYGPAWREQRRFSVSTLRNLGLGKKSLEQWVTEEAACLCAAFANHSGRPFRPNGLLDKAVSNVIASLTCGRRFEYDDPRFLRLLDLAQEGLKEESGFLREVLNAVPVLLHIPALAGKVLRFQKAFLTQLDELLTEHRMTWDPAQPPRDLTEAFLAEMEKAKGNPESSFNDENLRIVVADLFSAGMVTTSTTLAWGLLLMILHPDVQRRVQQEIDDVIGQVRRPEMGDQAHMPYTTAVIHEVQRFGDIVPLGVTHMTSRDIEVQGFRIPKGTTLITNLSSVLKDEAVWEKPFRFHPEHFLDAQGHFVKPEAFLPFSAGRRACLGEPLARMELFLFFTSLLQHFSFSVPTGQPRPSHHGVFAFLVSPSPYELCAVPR
(In general: In a reporter assay the amount or activity of a reporter protein is the signal.)

Assay [8] addresses Cytochrome P450 2C19 (Homo sapiens) (UniProt P33261). Nature of the assay: Cytochrome P450 Family 2 Subfamily C Member 19 (CYP2C19) small molecule antagonists: luciferase reporter qHTS assay (AID 1671197). Further: nearly all actives have a fitted effect of over 65% in size. Further: potency means the concentration at half of the fitted maximal effect. In short, it runs like this: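 Quantitative high-throughput screen of the Tox21 library using CYP2C19 with proluciferin substrate. Reaction: NADPH regeneration, 37C, 1 h, after 10 min compound preincubation at room temperature. Readout: luminescence.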

For assay [9], the target named is Voltage-gated inwardly rectifying potassium channel KCNH2 (Homo sapiens) (UniProt Q12809). Nature of the assay: Human Ether-a-go-go-Related Gene (hERG) channel small molecule antagonists: fluorescence cell-based qHTS assay (AID 1671200).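 Further: hERG-expressing U2OS cells given a thallium stimulus after FluxOR II dye loading; series mostly up to about 77 µM; nearly all actives have a fitted effect of over 50% in size.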 In short, it runs like this: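 Channel function was assessed by thallium flux. Cells seeded the previous day and kept at 37 C took up FluxOR II dye over 1 h in the dark at room temperature, then sat another 10 min before stimulation.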
Chain of Voltage-gated inwardly rectifying potassium channel KCNH2 (Homo sapiens) (Q12809 whole entry, looked up): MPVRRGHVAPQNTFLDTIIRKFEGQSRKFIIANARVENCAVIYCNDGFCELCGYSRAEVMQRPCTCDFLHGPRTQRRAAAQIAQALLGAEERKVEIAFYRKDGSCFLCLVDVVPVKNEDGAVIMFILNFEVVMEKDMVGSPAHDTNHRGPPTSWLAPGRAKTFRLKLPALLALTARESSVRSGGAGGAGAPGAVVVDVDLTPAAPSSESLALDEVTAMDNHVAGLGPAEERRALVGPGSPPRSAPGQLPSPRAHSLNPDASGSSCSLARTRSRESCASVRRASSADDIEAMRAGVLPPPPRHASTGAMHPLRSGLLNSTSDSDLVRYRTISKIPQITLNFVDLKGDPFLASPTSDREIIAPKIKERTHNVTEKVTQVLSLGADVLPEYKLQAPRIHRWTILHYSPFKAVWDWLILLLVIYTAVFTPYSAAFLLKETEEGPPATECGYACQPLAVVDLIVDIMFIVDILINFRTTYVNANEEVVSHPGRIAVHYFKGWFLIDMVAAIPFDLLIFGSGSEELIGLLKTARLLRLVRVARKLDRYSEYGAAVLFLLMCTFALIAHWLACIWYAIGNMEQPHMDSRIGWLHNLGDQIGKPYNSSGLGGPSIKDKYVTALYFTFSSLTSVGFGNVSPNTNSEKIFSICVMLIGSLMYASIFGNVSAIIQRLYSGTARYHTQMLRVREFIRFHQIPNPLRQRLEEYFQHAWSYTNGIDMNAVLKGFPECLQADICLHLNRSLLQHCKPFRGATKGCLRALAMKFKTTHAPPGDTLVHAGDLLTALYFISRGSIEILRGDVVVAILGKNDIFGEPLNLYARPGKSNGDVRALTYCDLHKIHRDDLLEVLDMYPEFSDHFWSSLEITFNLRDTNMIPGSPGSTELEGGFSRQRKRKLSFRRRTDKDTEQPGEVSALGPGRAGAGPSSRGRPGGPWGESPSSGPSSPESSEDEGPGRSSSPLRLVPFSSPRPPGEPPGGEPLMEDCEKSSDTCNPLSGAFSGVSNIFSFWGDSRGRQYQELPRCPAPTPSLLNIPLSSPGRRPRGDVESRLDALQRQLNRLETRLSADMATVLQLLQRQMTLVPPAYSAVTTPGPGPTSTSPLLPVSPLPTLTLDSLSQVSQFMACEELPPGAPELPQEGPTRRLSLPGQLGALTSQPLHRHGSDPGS
On the technique in general: The hERG channel carries a current that helps repolarise heart muscle cells.

Assay [10] deals with Cytochrome P450 3A4 (Homo sapiens) (UniProt P08684). Nature of the assay: Cytochrome P450 Family 3 Subfamily A Member 4 (CYP3A4) small molecule antagonists: luciferase reporter qHTS assay (AID 1671201). Further: series mostly up to about 120 µM; nearly all actives have a fitted effect of over 50% in size. In short, it runs like this:
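Compounds in DMSO were pin-transferred onto CYP3A4 enzyme-substrate mix and held 10 min at room temperature. NADPH regenerating solution started the reaction for 1 h; luciferin detection reagent stopped it, and luminescence was read after 20 min.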

Assay [11] is described as follows: Caspase-3/7 induction in CHO-K1 cells by small molecules, qHTS cell viability counter screen (AID 1346979). Further: nearly all actives have a fitted effect of over 35% in size. In short, it runs like this: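 Cells (CHO-K1, wild type) are plated at 1,500 per well and incubated 5hr. Test compounds in DMSO are then pinned in, followed by 16hr at 37C and 5% CO2. Viability is read by CellTiter-Fluor fluorescence after 1hr.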
For assay [12], the target named is Cytochrome P450 2C9 (Homo sapiens) (UniProt P11712). Nature of the assay: Cytochrome P450 Family 2 Subfamily C Member 9 (CYP2C9) small molecule antagonists: luciferase reporter qHTS assay (AID 1671198). Further: nearly all actives have a fitted effect of over 50% in size. Further: potency means the concentration at half of the fitted maximal effect. In short, it runs like this:
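Enzyme-substrate mix preincubated with compound 10 min at room temperature; reaction started with NADPH regeneration solution, 1 h 37C. Luminescent luciferin product read after 20 min detection reagent.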

Assay [13] has as its target Cytochrome P450 1A2 (Homo sapiens) (UniProt P05177). Nature of the assay: Cytochrome P450 Family 1 Subfamily A Member 2 (CYP1A2) small molecule antagonists: luciferase reporter qHTS assay (AID 1671199). Further: nearly all actives have a fitted effect of over 50% in size. Further: potency means the concentration at half of the fitted maximal effect. Put shortly: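 P450-Glo CYP1A2, 1536-well qHTS: enzyme/proluciferin substrate + cpd (DMSO), 10 min RT; NADPH regen, 1 h RT; detection reagent, 20 min; luminescence, RLU.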

The target in assay [14] is Acetylcholinesterase (Homo sapiens) (UniProt P22303). Nature of the assay: Acetylcholinesterase (AChE) small molecule antagonists: colormetric cell-based qHTS assay (AID 1347395; calls by dose curve; further: nearly all actives have a fitted effect of over 30% in size). In short, it runs like this:
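Colorimetric read-out: DTNB detects thiocholine released when cellular AChE in SH-SY5Y cells hydrolyses acetylthiocholine. Cells attached overnight, received compound for 30 min at 37 C, then substrate mix for 90 min at 37 C.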

The target in assay [15] is Nuclear receptor subfamily 1 group I member 2 (Rattus norvegicus) (UniProt Q9R1A7). Nature of the assay: Rat pregnane X receptor (rPXR) activation by small molecules, qHTS assay (AID 1346983). Further: nearly all actives have a fitted effect of over 20% in size. The note with it: rPXR luciferase reporter cells, One-Glo luminescence, 24 h; stronger effect = higher value. In short, it runs like this: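 Luminescent readout (One-Glo luciferase, 30 min room temperature) followed 24 hr compound treatment at 37 C of rPXR cells plated 2,000 per well and preincubated 5hr; qHTS format with compounds delivered in DMSO.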

“And” between values parts separate entries of the source, which are not always exact repeats. Equal values may be shown once. Inconclusive results are not listed. Some structures have more than one record in an assay (separate samples or runs), and their calls can disagree. The source made the active and inactive calls. Unless noted, the call rests on the fitted dose curve; in most records, active means well fitted curve in the direction sought with a large enough effect in the repeat runs; inconclusive means weak or mixed curves; inactive means no such curve, though single readings can be large; an effect the other way counts as inactive or inconclusive.
On the % scale 0 is the no-effect control and ±100 the full control effect.

Chain of Cytochrome P450 1A2 (Homo sapiens) (P05177 whole entry, looked up): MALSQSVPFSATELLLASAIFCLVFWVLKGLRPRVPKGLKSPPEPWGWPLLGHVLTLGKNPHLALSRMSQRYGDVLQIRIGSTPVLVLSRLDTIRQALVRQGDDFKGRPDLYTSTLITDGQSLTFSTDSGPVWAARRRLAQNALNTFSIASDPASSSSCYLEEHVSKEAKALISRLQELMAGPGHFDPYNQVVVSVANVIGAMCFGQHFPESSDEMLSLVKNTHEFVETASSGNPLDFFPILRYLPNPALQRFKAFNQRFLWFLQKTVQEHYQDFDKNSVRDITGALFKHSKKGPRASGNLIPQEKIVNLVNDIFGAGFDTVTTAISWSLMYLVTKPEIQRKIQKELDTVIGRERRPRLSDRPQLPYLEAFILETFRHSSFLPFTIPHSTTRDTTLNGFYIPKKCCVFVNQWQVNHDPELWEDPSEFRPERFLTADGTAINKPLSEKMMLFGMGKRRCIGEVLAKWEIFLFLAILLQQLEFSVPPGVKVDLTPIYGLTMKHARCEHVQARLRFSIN
Chain of Acetylcholinesterase (Homo sapiens) (P22303 whole entry, looked up): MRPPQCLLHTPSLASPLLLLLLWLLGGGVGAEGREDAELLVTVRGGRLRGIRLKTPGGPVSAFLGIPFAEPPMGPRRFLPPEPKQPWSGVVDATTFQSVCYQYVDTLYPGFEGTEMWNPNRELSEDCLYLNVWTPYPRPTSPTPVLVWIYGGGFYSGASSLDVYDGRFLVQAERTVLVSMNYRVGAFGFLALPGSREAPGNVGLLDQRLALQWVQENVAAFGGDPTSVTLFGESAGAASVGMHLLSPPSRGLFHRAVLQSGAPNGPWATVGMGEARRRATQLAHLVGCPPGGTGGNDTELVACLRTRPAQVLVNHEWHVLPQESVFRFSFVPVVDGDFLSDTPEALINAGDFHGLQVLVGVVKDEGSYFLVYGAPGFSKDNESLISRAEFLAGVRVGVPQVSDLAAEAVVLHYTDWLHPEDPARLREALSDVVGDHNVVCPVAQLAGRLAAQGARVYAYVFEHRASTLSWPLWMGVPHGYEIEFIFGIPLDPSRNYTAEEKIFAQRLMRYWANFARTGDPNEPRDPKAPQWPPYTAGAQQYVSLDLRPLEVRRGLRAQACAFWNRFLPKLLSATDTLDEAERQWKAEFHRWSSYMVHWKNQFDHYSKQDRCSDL
Chain of Cytochrome P450 2C19 (Homo sapiens) (P33261 whole entry, looked up): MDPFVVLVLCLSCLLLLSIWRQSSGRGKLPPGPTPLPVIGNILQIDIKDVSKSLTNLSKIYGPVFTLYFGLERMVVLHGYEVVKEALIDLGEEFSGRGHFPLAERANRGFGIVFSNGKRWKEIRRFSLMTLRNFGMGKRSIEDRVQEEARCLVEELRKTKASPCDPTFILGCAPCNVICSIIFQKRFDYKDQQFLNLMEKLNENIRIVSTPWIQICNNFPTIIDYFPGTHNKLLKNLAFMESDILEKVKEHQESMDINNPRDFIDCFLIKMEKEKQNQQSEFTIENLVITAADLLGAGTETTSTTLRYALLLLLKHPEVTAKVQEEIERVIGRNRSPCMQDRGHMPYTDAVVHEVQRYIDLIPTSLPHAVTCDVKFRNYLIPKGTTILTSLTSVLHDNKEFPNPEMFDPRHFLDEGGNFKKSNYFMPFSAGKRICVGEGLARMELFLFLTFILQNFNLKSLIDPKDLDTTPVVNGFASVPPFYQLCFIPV
Chain of Cytochrome P450 3A4 (Homo sapiens) (P08684 whole entry, looked up): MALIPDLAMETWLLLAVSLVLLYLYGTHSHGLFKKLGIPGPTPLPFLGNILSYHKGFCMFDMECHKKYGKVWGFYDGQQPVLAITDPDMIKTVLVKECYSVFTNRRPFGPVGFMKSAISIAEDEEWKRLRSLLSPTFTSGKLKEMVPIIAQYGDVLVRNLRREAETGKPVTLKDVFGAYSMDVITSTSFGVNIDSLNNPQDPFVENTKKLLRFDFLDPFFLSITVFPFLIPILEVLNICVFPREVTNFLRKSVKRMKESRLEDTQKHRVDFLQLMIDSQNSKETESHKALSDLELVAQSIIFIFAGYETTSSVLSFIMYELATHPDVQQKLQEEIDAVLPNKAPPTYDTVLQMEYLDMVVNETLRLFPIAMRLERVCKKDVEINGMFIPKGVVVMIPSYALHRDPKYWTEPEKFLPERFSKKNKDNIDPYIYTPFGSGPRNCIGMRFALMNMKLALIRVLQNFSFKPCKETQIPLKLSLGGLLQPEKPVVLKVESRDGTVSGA
Chain of Cytochrome P450 2C9 (Homo sapiens) (P11712 whole entry, looked up): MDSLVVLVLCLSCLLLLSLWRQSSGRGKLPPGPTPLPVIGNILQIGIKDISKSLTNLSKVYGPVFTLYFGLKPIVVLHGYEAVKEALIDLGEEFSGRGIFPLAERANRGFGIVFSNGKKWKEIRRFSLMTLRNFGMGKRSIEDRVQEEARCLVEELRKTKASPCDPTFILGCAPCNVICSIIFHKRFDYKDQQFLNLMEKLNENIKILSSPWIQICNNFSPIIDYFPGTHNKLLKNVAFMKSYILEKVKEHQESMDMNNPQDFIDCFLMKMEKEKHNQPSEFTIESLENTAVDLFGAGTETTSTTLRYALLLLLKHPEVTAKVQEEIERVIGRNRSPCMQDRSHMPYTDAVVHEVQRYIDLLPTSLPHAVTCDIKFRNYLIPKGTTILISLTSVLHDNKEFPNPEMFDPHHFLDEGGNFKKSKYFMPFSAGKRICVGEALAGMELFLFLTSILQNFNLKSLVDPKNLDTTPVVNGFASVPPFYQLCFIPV
Chain of Nuclear receptor subfamily 1 group I member 2 (Homo sapiens) (O75469 whole entry, looked up): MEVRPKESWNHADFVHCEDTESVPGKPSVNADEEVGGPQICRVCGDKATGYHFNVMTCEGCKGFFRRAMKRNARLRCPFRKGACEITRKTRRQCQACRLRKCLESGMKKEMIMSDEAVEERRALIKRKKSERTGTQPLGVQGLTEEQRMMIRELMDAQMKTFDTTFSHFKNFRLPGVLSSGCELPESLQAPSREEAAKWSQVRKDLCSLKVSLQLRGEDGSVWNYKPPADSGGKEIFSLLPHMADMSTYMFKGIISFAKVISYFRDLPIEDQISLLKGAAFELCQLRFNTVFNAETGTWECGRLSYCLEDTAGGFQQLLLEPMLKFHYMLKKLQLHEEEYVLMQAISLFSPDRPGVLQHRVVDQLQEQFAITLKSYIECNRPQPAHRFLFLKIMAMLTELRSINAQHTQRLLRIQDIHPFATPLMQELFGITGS

In the case of `Nc1ccncc1`, the Potency entry in assay [1], in [2], in assay [3], in assay [4], in assay [5] and in [6] was “inactive” each time. Also, the Potency entry in assay [7], in assay [8], in assay [9] and in assay [10] was “inactive” each time.

For `COC(=O)c1sccc1S(=O)(=O)NC(=O)Nc1nc(C)nc(OC)n1`, the Potency entry in assay [11], in assay [1], in [2], in assay [3], in assay [4] and in [5] was “inactive” in each case. The Potency entry in assay [6], in assay [7], in [12], in assay [13], in assay [9] and in assay [10] was “inactive” each time. In addition, in assay [8], the Potency is 81.3 µM (active).

`c1ccc(N=Nc2ccccc2)cc1`: the Potency result in assay [1], in [2], in [3], in [4], in [5] and in assay [6] was “inactive” throughout. In addition, the Potency result in assay [8], in [12], in assay [9] and in assay [10] was “inactive” each time. Also, the Potency in assay [7] was 14.4 µM (active) and inactive; in assay [13] it was 25.7 µM (active) and 10 µM (active).

`c1ccc(NNc2ccccc2)cc1`: the Potency result in assay [1], in [2], in assay [14], in assay [4], in [5] and in assay [6] was “inactive” each time. In addition, the Potency result in [7], in assay [8], in [9] and in assay [10] was “inactive” in each case. Moreover, the Potency result was “inactive and 48.6 µM (active)” in assay [3]; 71.7 µM (active) and inactive in [12]; 32 µM (active) and 12.6 µM (active) in assay [13].

For `C=CCN(CC=C)C(=O)C(Cl)Cl`, the Potency result in assay [11], in assay [1], in [2], in assay [3], in assay [4] and in assay [5] was “inactive” in each case. Further, the Potency result in assay [6], in assay [7], in assay [8], in [12], in [13] and in [9] was “inactive” throughout.

As for `CCCCC(CC)COC(=O)Cl` (stereo unspecified), the Potency result in assay [11], in assay [1], in assay [2], in assay [3], in [4] and in assay [5] was “inactive” throughout. Also, the Potency result in assay [6], in assay [7], in [8], in assay [12], in assay [13] and in assay [9] was “inactive” each time. Also, the Potency result in assay [10] is “inactive”.

Take `CCc1cccc(CC)c1N(COC)C(=O)CCl`: the Potency result in assay [1], in assay [2], in assay [4], in assay [5], in [6] and in assay [7] was “inactive” in each case. In addition, the Potency result in [13] and in assay [9] was “inactive” in each case. Moreover, the Potency in assay [3] is 10.5 µM (active) and 1.37 µM (active); in assay [8], 9.71 µM (active) and 71 µM (active); in assay [12] it was 30.7 µM (active) and 39.9 µM (active).

For `N[C@@H](Cc1ccc(N(CCCl)CCCl)cc1)C(=O)O`, the Potency entry in [1] and in assay [9] was “inactive” each time. Further, the Potency in assay [2] is 26.2 µM (active); in [7], 34.1 µM (active) and 34.7 µM (active); in assay [8], 8.57 µM (active) and 17.4 µM (active); in [12], 17.1 µM (active) and 27.5 µM (active). In addition, the max activation in assay [15] is -1.77% (inactive).
